AmpC no deterg: AmpC beta-lactamase inhibition without detergent | P00811 | AmpC nitrocefin hydrolysis, absorbance 480 nm, 0.0001% Triton | Potency, µM (series often up to 57.1 µM), inactives show top-dose activity change, negative = inhibition, hits mostly inhibitors | actives 0.52% (n = 330,000);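 note: potency is the fitted concentration of half-maximal effect; plate controls were no compound for no effect and no enzyme for full effect; nearly all actives have a fitted effect of over 20% in size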
Target sequence (P00811 whole entry, looked up): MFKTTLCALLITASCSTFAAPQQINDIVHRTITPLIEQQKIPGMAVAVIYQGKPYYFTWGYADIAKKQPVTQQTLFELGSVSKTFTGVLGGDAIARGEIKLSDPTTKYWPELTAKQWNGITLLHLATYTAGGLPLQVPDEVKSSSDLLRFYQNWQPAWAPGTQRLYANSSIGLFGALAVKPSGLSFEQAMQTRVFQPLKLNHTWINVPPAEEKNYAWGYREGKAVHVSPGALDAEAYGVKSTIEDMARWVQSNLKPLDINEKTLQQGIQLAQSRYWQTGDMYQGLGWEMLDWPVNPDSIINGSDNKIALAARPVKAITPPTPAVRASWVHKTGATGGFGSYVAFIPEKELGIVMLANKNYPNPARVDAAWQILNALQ
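AmpC (5.3 nM in the dispensed reagent) in 20 mM phosphate pH 7.0 with 0.01% (detergent screen) or 0.0001% Triton X-100 was preincubated with compounds for 15 min at room temperature. Nitrocefin was then added from an 800 uM solution, and hydrolysis was followed at 480 nm.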
NS1 inh: influenza NS1 inhibition; Potency, µM (top dose mostly 46.1 µM), for inactives: at the highest dose activity, positive = more growth; actives 0.4% (n = 270,000); AID 2326; calls by dose curve; note: potency is the fitted concentration of half-maximal effect; actives are rising curves; nearly all actives have a fitted effect of over 50% in size
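S. cerevisiae expressing influenza A NS1, grown in glucose, washed, then diluted 1:100 into pH 6.0 -URA galactose medium with 23 nl compound. Growth recovery read as OD600; NS1-free strain serves as control.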
AmpC inh detg: blocks E. coli AmpC beta-lactamase in detergent assay | actives 0.041% (n = 370,000) | P00811 | AmpC hydrolysis of nitrocefin, absorbance 480 nm, 0.01% Triton | Potency, µM (doses to about 114 µM), for the others: top-dose activity change, negative = inhibition, actives largely listed as inhibitors | AID 485294;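 note: potency is the fitted concentration of half-maximal effect; 0% = no-compound wells and -100% = no-enzyme wells; nearly all actives have a fitted effect of over 25% in size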
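AmpC (5.3 nM in the dispensed reagent) in 20 mM phosphate pH 7.0 with 0.01% (detergent screen) or 0.0001% Triton X-100 was preincubated with compounds for 15 min at room temperature. Nitrocefin was then added from an 800 uM solution, and hydrolysis was followed at 480 nm.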
Shiga toxin inh: blocks Shiga toxin action in Vero cells | Vero cells, Shiga toxin protein synthesis inhibition reporter | actives 9.2% (n = 290,000) | inhibition, % at 38.7 µM | AID 2315; in the data active = inhibition mostly above about 28%, no sharp cut-off; inactive = mostly below about 43%; note: 0% is about no effect
Cycloheximide cs: counter-screen for Shiga toxin inhibitors: cycloheximide protein synthesis inhibition; AID 2314; actives 12% (n = 300,000); max response, %; cell reporter, cycloheximide protein synthesis inhibition counterscreen; in the data active = max response mostly above about 13%, no sharp cut-off; inactive = mostly below about 14%; note: read at 38.3 µM for the half of the compounds with a filed dose; 0% is about no effect
The depositor's hits bear a star; ? = inconclusive; · = no result shown; [ ] = another dose, or the depositor's remark. Only a selection was taken, and hits are over-represented in it overall. Unless noted, calls come from the whole dose curve; as a rule, active = well fitted curve in the direction sought with a large enough effect; inconclusive = small, poorly fitted or top-dose-only effect, or another doubt; inactive = no such curve, though single readings can be large; an effect the other way counts as inactive or inconclusive.

SMILES	AmpC no deterg	NS1 inh	AmpC inh detg	Shiga toxin inh	Cycloheximide cs
Cc1cccc(C(C)C)c1NC(=O)C(C)OC(=O)Cc1n[nH]c(=O)c2ccccc12 (stereo not drawn)	10%	·	-1%	·	·
N#CCSc1nc2ccccc2c(=O)n1CC1CCCC1	-28%	1%	2%	-13	9
O=C(CN(Cc1ccco1)S(=O)(=O)c1cccs1)Nc1ccccc1C(F)(F)F	-10%	-4%	-9%	42*	24*
O=C(NC1CCCC1)c1cc(-c2ccc(Cl)cc2)on1	-17%	-2%	3%	59*	27*
Cc1cc(C)cc(NC(=O)C(=O)NCc2ccccn2)c1	-8%	1%	?	-6	-2
O=C(OCc1ccc([N+](=O)[O-])cc1)c1cc(=O)c2ccccc2o1	-12%	6%	-15%	26	9.7*
COc1cc(NCc2ccccc2O)c2ncccc2c1	-41%	?	-8%	28	20*
Cc1ccc(-n2ncc(C(=O)NCCc3ccsc3)c2C2CCN(C(=O)OC(C)(C)C)CC2)cc1C	·	·	16%	·	·
CCN(CC)c1ccc(N=Nc2nn(C)c(C)c2[N+](=O)[O-])cc1	86%	5%	?	87*	65*
O=C1NCCC/C1=N/Nc1ccc(F)cc1	?	·	-5%	8	14
CC1CCCN(Cc2c(O)ccc3c2O/C(=C\c2ccco2)C3=O)C1 (stereo not drawn)	-31%	-4%	20%	-2	-2
CC(C)c1ccc(NC2CCCN(C(=O)c3cccs3)C2)cc1 (stereo not drawn)	39%	-5%	1%	23*	32*
CCOc1ccc(-n2nc(CO)c(C(=O)NCc3ccccn3)n2)cc1	·	·	16%	·	·
COC(=O)C1CCN(C(=O)COC(=O)c2ccc(OC)c(S(=O)(=O)N3CCCc4ccccc43)c2)CC1	249%	10%	-2%	55*	32*
O=C(NC(=S)Nc1ccc(CN2CCCCC2)cc1)c1cc2ccccc2o1	9%	-2%	0%	24	14*
Nn1c(Cc2ccccc2)n[nH]c1=S	-13%	0%	-5%	50	18*
O=c1c2ccccc2cnn1-c1ccc(Br)cc1	-17%	-12%	-10%	65*	57*
O=C(Nc1ccc(N2CCCC2)cc1)c1ccccc1[N+](=O)[O-]	-17%	8%	-3%	80	19*
COc1ccc(N2CCN(C(=O)C3CCN(S(=O)(=O)c4cn(C)cn4)CC3)CC2)cc1	·	·	17%	·	·
Cc1ccc(/C=C/C(=O)NCCc2c[nH]c3ccccc23)o1	-15%	·	-6%	1	2
Cc1ccc(/C=N/N2CCN(c3ccccc3)CC2)cc1	-3%	·	-6%	46	19*
O=C(Nc1oc2ccccc2c(=O)c1-c1ccc(Cl)cc1)c1ccco1	-51%	-63%	-5%	13	22*
O=C(NCc1ccco1)c1cc(-c2cccs2)on1	-6%	-5%	-8%	121*	55*
O=C(CSc1nnc(Cc2ccccc2)n1-c1cccc(Cl)c1)NNC(=O)Cc1ccccc1	54%	-14%	?	-5	5
CC(=O)Nc1ccc2nc(NC(=O)CCc3ccccc3)sc2c1	-16%	·	1%	56*	27*
SMILES	AmpC no deterg	NS1 inh	AmpC inh detg	Shiga toxin inh	Cycloheximide cs
CC(=O)N1CCC(C(=O)Nc2ccc3c(c2)CCC3)CC1	-1%	3%	-12%	-16	-3
COc1ccccc1CNC(=O)CCC1N=C2c3ccccc3N=C(SCc3ccc(Cl)cc3)N2C1=O (stereo not drawn)	·	·	5%	·	·
CCOC(=O)c1c(N)sc(C(=O)N2CCCCC2)c1C	-14%	3%	-1%	12	2
Cc1ccccc1/C(N)=N/OC(=O)/C=C/c1ccccc1	-36%	-161%	?	159*	44*
COc1ccc(CCC(=O)NCc2ccc3c(c2)CCN3C(=O)c2ccc(Cl)cc2)cc1	·	·	-1%	·	·
COC(=O)C1=C(c2ccccc2)c2ccccc2S(=O)(=O)N1CC(=O)Nc1cccc(C(C)=O)c1	·	·	-6%	·	·
CCn1ccc(C(=O)Nc2ccccc2SC)n1	4%	·	-13%	88*	33*
Cc1ccc(C(=O)Nc2nc(-c3ccccn3)cs2)s1	-33%	·	5%	·	·
Nc1nc(N)nc(COc2ccccc2)n1	-14%	·	-4%	96*	42*
CCOC(=O)c1nc(C)n(-c2ccc(Cl)cc2)n1	-3%	1%	-2%	12	20*
CCOc1ccc(CCNC(=O)c2oc(=O)c3ccccc3c2-c2ccc(C)cc2)cc1OCC	·	·	2%	·	·
S=C(NCC1CCCO1)Nc1cccc(Cl)c1 (stereo not drawn)	-27%	7%	-5%	15	4
CCCN(C(=O)c1c(C)oc2ncnc(N3CCOCC3)c12)c1ccc(Cl)c(Cl)c1	·	·	4%	·	·
Cc1cc(N2CCCCC2)nc2ccc(NC(=O)/C=C/c3ccc(OC(C)C)cc3)cc12	·	·	-3%	·	·
O=C(Nc1cccc(N2CCCC2)c1)c1cccs1	-19%	-55%	?	72*	27*
COc1cccc(C2c3[nH]c4ccccc4c3C[C@H]3C(=O)N(C4CCN(Cc5ccccc5)CC4)CC(=O)N23)c1 (stereo partly drawn)	131%	2%	-2%	-5	-2
CCOC(=O)c1c(NC(=O)COc2cccc(C(F)(F)F)c2)sc2c1CCC(C)C2 (stereo not drawn)	·	·	5%	·	·
O=C(Nc1nc(N2C(=O)c3ccccc3C2=O)n(-c2ccccc2)n1)c1ccc(F)cc1	-18%	24%	-10%	-13	10
CCOc1ccc(NC(=O)c2oc3ccccc3c2NC(=O)Cc2ccc(F)cc2)cc1	·	·	1%	·	·
COc1ccc(C(=O)NC(=S)NNC(=O)c2ccco2)cc1	-12%	-94%	-3%	22	27*
O[C@@H](c1cc(-c2ccccc2)nc2c1ccc1ccccc12)C1CCCCN1 (stereo partly drawn)	·	-3%	·	·	·
O=c1[nH]c(O)c(/C=C2\C=Nc3ccccc32)[nH]1	-18%	5%	-9%	13	18*
CCNc1nc2c(c(=O)n(C)c(=O)n2C)n1Cc1ccc(F)cc1	·	·	11%	·	·
Cc1ccc(COc2ccc(C)nc2[N+](=O)[O-])cc1	-14%	-5%	?	83*	50*
CCCOc1ncnc2c1[nH]c1ccccc12	-32%	-94%	2%	60	42*
Cc1ccc(/C=N/Nc2ccccn2)s1	-23%	0%	?	102*	40*
O=C(Cc1noc2ccccc12)Nc1ccccn1	-18%	6%	-12%	88*	54*

Screening data as filed in PubChem BioAssay.
